The campaign covered roughly 96,000 compounds. About 20,000 (21%) were called active.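 The calls were made as follows: active = CYP2C19 inhibition above a set limit at 5 µM in the primary screen (cut at about 50% in these data); inactive = the rest.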 The list is a sample of the results.

The test deals with Cytochrome P450 2C19 (Homo sapiens) (UniProt P33261). As to the kind of experiment: blockers of cytochrome P450 2C19 activity – biochemical, luminescence, ADME assay, primary screen (AID 778).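 Also: plate controls were negative control wells for no effect and 2.5 mM tranylcypromine positive control for full effect.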 The conditions noted are these: CYP2C19 Supersomes, luciferin-H EGE luminescence, 30 min; at 5 µM; hits give high values.
Chain of Cytochrome P450 2C19 (Homo sapiens) (P33261 whole entry, looked up): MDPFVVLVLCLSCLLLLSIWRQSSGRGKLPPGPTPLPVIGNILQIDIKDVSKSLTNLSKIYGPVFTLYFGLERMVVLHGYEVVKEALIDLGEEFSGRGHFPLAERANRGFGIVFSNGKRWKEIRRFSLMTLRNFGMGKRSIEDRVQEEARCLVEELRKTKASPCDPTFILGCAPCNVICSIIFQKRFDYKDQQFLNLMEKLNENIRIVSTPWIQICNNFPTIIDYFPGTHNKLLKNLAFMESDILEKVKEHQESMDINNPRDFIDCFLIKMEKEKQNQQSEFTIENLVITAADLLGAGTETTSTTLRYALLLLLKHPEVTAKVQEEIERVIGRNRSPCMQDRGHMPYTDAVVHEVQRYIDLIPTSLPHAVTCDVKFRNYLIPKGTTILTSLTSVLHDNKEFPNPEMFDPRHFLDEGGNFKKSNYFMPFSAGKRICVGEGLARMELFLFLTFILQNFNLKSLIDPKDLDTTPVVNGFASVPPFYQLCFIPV
`COC(=O)c1cc(C(=O)OC)cc(N2C(=O)CC(N3CCN(c4ccccc4)CC3)C2=O)c1` (stereo not given): the inhibition was 12.1% (inactive). `CCCNC(=O)c1ccccc1NC(=O)CSCc1ccc(OC)cc1`: the inhibition is 45.7% (inactive). In the case of `CCOc1cccc(C(=O)Nc2cnn(Cc3ccccc3)c2)c1` it was 8.6% (inactive); in that of `CCOC(=O)N1CCN(C(=O)c2cnc3n(c2=O)CCS3)CC1`, -15.9% (inactive). With `NC(=O)CSc1oc(-c2cccs2)nc1S(=O)(=O)c1ccccc1`, the inhibition was 79.2% (active). The result for `Cc1ccc2nc(NCCCNC(=O)c3cnccn3)c(C#N)cc2c1` reads 17.1% (inactive); that for `COc1ccc(-c2nnc(SCC(=O)c3cccs3)o2)c(OC)c1`, 14.1% (inactive). Regarding `O=C(OCC#CCSc1nnc(-c2ccncc2)o1)c1sc2ccccc2c1Cl`, the inhibition was -11.8% (inactive).

In the case of `CSc1nc(C)nc2c1c(=O)n(C)c(=O)n2C`, the inhibition was -8.7% (inactive). Take `CC(C)CNC(=S)NNC(=O)c1ccccc1OC(F)F`: the inhibition is 16.6% (inactive). With `COc1cccc(-c2nn(C)c3sc(C(=O)N4CCN(c5ccccc5)CC4)cc23)c1`, the inhibition is 23.7% (inactive).

Consider `O=C(c1ccco1)N1CCN(C(=O)C2c3ccccc3Oc3ccccc32)CC1`, for which the inhibition is 88.7% (active). For the compound `COc1ccc(C(=O)CSc2nnc(COc3ccccc3)n2Cc2ccco2)cc1`, the inhibition was 35% (inactive).

Consider `COCc1cc(C)nc(Nc2cc(C)ccc2C)c1C#N`, for which the inhibition is 19.8% (inactive). As for `COC(=O)c1[nH]c2ccc(Br)cc2c1NC(=O)Oc1ccccc1`, the inhibition was 7.3% (inactive). In the case of `COc1ccccc1N1CCN(C(=O)CSc2nnc(-c3ccoc3C)o2)CC1`, the inhibition was 17.4% (inactive). In the case of `Fc1ccc2[nH]c3c(N4CCSCC4)ncnc3c2c1`, the inhibition is 58.5% (active). On to `COc1ccc(CCNC(=O)CN2CCC(n3nnc4cc(F)ccc43)CC2)cc1OC`, for which the inhibition was 22.7% (inactive). For `CC(C)OCCCNC(=O)C1CC(=O)N(C2CCCCCCC2)C1` (stereo not given), the inhibition is -8.7% (inactive). With `COc1ccc(-c2nn(C)c(=O)c3ccccc23)cc1NC(=O)COc1ccccc1`, the inhibition is 25.6% (inactive).

For `Cc1cc(=O)[nH]c(SCC(N)=O)c1C#N`, the inhibition was -8.9% (inactive). In the case of `CCN1CCN(C(c2cccnc2)c2cc(Cl)c3cccnc3c2O)CC1` (stereo not given) it was 17.2% (inactive); in that of `O=C(CN1C(=O)C2C3C=CC(C3)C2C1=O)NCC1COc2ccccc2O1` (stereo not given), 0.4% (inactive). Take `Cc1ccc2cc(C#N)c(SCC(=O)NCC3CCCO3)nc2c1C` (stereo not given): the inhibition was -2.3% (inactive). For the compound `CCOc1ccc(N(CC(=O)OC)S(=O)(=O)c2c(C)noc2C)cc1`, the inhibition is 50.6% (active). As to `CCOC(=O)c1ccc(COC(=O)CCc2nc(-c3ccccc3)c(-c3ccccc3)o2)cc1`, the inhibition was 34.1% (inactive). As for `Cc1cccc(NC(=O)C2CCN(S(=O)(=O)c3cccc4cccnc34)CC2)c1`, the inhibition was 40.7% (inactive).

Consider `Cc1nn(Cc2ccc(F)cc2)c(C)c1NC(=O)c1noc2c1CCc1ccccc1-2`, for which the inhibition was 1% (inactive). For the compound `COc1ccc(C(C(O)C(=O)c2c[nH]c3ccccc23)N2CCN(c3ccccc3)CC2)cc1` (stereo not given), the inhibition is 28.5% (inactive). Consider `CCOC(=O)c1c(-c2ccc(C)cc2C)csc1NC(=O)CSc1nnnn1C`, for which the inhibition is 27.2% (inactive). In the case of `CCn1ncc(C2=NOC(C(=O)N3CCN(c4ccccc4)CC3)C2)c1C` (stereo not given) it was -20.9% (inactive); in that of `Cn1c(CNc2nc(-c3ccccc3)cs2)nnc1SCC(=O)c1ccccc1`, 86.5% (active).

On to `CCCn1c(=O)c(-c2ccccc2)c(O)c2ccccc21`, for which the inhibition was -13.5% (inactive). Take `COCCN(CC(=O)Nc1ccccc1C)S(=O)(=O)c1ccc(S(=O)(=O)N2CCCC2)cc1`: the inhibition was 5.4% (inactive). In the case of `Cc1ccc(S(=O)(=O)NCC(=O)N(CC(=O)NC(C)(C)C)Cc2cccs2)cc1` it was -10.5% (inactive). As to `CC1CCN(C(=O)Cn2cc(C(=O)c3ccco3)c3ccccc32)CC1`, the inhibition is 17.1% (inactive). Turning to `COc1ccc(C)cc1S(=O)(=O)NCCc1ccccc1`, the inhibition is 54.1% (active). In the case of `O=c1c(-c2ccccc2)coc2c(CN3CCOCC3)c(O)ccc12` it was 10.1% (inactive); in that of `CC(C)CNC(=O)COC(=O)/C=C/c1ccccc1[N+](=O)[O-]`, 2.4% (inactive); in that of `CC1(C)CC(CCC(=O)Nc2ccccc2Cl)C(=O)O1` (stereo not given), 1.2% (inactive). Take `Cc1cccc(N2CCN(C(=O)C3CCN(S(=O)(=O)c4cnc[nH]4)CC3)CC2)c1C`: the inhibition is 7.9% (inactive). As for `Cc1ccc(C(=O)NCCNS(=O)(=O)c2ccccc2)cc1`, the inhibition is 81.4% (active). Consider `COc1ccc(N2CCN(CCNC(=O)CCN3C(=O)COc4ccccc43)CC2)cc1`, for which the inhibition was 6.4% (inactive). As for `CCOC(=O)N1CCN(C(c2cccnc2)c2ccc3cccnc3c2O)CC1` (stereo not given), the inhibition was 48% (inactive). Consider `COc1ccc(C(=O)Nc2nc(-c3ccc(OC)cc3)c(-c3ccc([N+](=O)[O-])cc3)s2)cc1`, for which the inhibition is 6.9% (inactive). In the case of `COc1cccc(N2C(=O)C3CCCN3C2c2ccc(F)cc2)c1` (stereo not given) it was -0.1% (inactive); in that of `Cc1nonc1OCCn1nnnc1N`, 4% (inactive).

Take `Brc1ccc(C2=CC(c3ccco3)n3ncnc3N2)cc1` (stereo not given): the inhibition was 33% (inactive). The result for `CCSC1(SCC)N=C(N)C2(C#N)C(c3ccccc3)NC(C)=CC12C#N` (stereo not given) reads 16.1% (inactive); that for `Cc1ccc(-c2nnc(C)c(N3CC(C)OC(C)C3)n2)cc1` (stereo not given), 7.3% (inactive). Regarding `CCCC(=O)N(CCc1ccccc1)Cc1nc2ccccc2c(=O)[nH]1`, the inhibition was 53.5% (active). Turning to `COC(=O)c1ccc2c(=O)n(CC3CCCO3)c(=S)[nH]c2c1` (stereo not given), the inhibition was -6.3% (inactive). In the case of `Cc1cc(C)c(S(=O)(=O)N2C=CC(C(F)(F)F)=NCC2)c(C)c1`, the inhibition was 19% (inactive).

For the compound `C/C(=N\O)C1(C)N(O)C(C)(C)C(c2ccc(Br)cc2)=[N+]1[O-]` (stereo not given), the inhibition is -15.7% (inactive).

Turning to `CCCC(=O)N=c1sc2cccc(F)c2n1C`, the inhibition is 44.7% (inactive). For the compound `COC(=O)c1c(NC(=O)CSc2nncs2)sc2c1CCCCC2`, the inhibition is 82.9% (active). With `Cc1ccc(C(=O)N2CCCCCC2)cc1Br`, the inhibition is 26.6% (inactive). As for `Cc1nc(SCC(=O)c2ccccc2)c([N+](=O)[O-])[nH]1`, the inhibition was 23.7% (inactive). `COc1ccc(NC(=O)c2ccc(OC)cc2)cc1`: the inhibition is -5.6% (inactive).

On to `CCOc1ccc(C(=O)N(Cc2ccc(N(C)C)cc2)C2CCS(=O)(=O)C2)cc1` (stereo not given), for which the inhibition is 58.6% (active). In the case of `CCN1C(=O)/C(=C\N2CCOCC2)SC1=S`, the inhibition is 10.7% (inactive).

With `CCn1c2c(c3ccc(OC)cc31)CCCC2=O`, the inhibition is 7.5% (inactive). Consider `O=c1[nH]nc(CSCc2ccccc2Cl)[nH]1`, for which the inhibition was 1.4% (inactive). Consider `Cn1nnnc1SCC(=O)N1CCN(Cc2ccccc2)CC1`, for which the inhibition was 38.9% (inactive). As for `CN1/C(=C\C=C2\N=C(c3ccc(F)cc3)OC2=O)C(C)(C)c2ccccc21`, the inhibition was 45.9% (inactive). The result for `Clc1ccc(Cl)c(Oc2ccc(Oc3nc(Cl)ccc3Cl)cc2)n1` reads -4.8% (inactive). In the case of `CCCC(=O)Nc1nnc(CC(=O)OCC)s1` it was -0.3% (inactive); in that of `O=C(CN1CCOCC1)Nc1c2c(nc3c1CCC3)CCC2`, -3% (inactive); in that of `CCOC(=O)Cc1c(C)nc2c(C#N)c(C)nn2c1C`, 12.9% (inactive).

Regarding `Cc1ccc(CNC(=O)CCNC(=O)Cn2ccc3ccccc3c2=O)cc1`, the inhibition was 17.4% (inactive).

For the compound `O=C(c1ccccc1)c1cccn1CC(=O)N1CCN(c2ccc(F)cc2)CC1`, the inhibition was 33.3% (inactive). The result for `CCOC(=O)N1CCN(CC(=O)c2c(C)[nH]c3ccccc23)CC1` reads 88% (active). On to `O=C(O)c1ccc(-n2cccc2)cc1O`, for which the inhibition is 5.6% (inactive).

Take `NC(=S)c1ccc(C(N)=S)o1`: the inhibition is 60.2% (active). Turning to `N#CC(=C1CCCC1)c1nc(-c2ccc(Cl)cc2)cs1`, the inhibition was 43.3% (inactive).

As for `Cc1ccc(-c2nc(CS(=O)CC(=O)NC3CCCC3)c(C)o2)cc1` (stereo not given), the inhibition is 32.1% (inactive).

Regarding `O=C(N/N=C\c1ccc(-c2ccc(Cl)c(Cl)c2)o1)C(=O)N1CCCC1`, the inhibition is 16.3% (inactive). Turning to `COc1cccc(C(=O)c2cc3ccc(O)cc3oc2=O)c1`, the inhibition is 83.3% (active). As for `CC(C)(C)n1nnc(CCc2nnn(C(C)(C)C)n2)n1`, the inhibition is 34.7% (inactive).

As for `COc1ccc(-n2cnc3cc(NCc4ccco4)ccc32)cc1`, the inhibition is 42.6% (inactive). Take `COc1ccccc1C1C2=C(COC2=O)Nc2cc3c(cc21)OCO3` (stereo not given): the inhibition is 91.7% (active). Consider `Cc1ccc(-c2csc(NC(=O)Cc3cccs3)n2)cc1C`, for which the inhibition was 10% (inactive).

Take `Cc1ccc(CN2C(=O)CCC2C(=O)NCCCN2CCCCC2C)cc1` (stereo not given): the inhibition was 8.1% (inactive). For `CCn1c(SCC(=O)Nc2cc(C)ccc2C)nnc1-c1cnccn1`, the inhibition is 71.7% (active). As for `Cc1c(C(=O)N2CC(C)OC(C)C2)sc2nc(-c3ccccc3)cn12` (stereo not given), the inhibition is 3.7% (inactive). Consider `N#CC1=C(N)OC2=C(C(=O)CCC2)C1C1CC=CCC1` (stereo not given), for which the inhibition was 61.1% (active). Turning to `CCOC(=O)c1ccc(N2C(=O)CC(N3CCC(C(=O)OCC)CC3)C2=O)cc1` (stereo not given), the inhibition is 47.5% (inactive). In the case of `O=S(=O)(c1cccc(S(=O)(=O)N2CCC(n3nnc4ccccc43)CC2)c1)N1CCCCC1` it was 94.7% (active). In the case of `N#Cc1ccc(OCCN2C(=O)NC3(CCSC3)C2=O)cc1` (stereo not given) it was -8.7% (inactive). In the case of `CSc1nnc(-c2ccncc2)n1CCCN1CCCC1=O` it was -0.2% (inactive). Consider `CCOc1cc(NC(=O)c2ccco2)c(OCC)cc1NC(=O)COc1ccccc1`, for which the inhibition is 24.6% (inactive). On to `COc1ccc(C(=O)c2oc3ccc(Br)cc3c2NC(C)=O)cc1`, for which the inhibition is -4% (inactive). For the compound `Cc1c(C(=O)CN2CCOCC2)[nH]c2ccccc12`, the inhibition was 56% (active). `O=C(Nc1ccncc1)c1cc2ccccc2o1`: the inhibition was 99.6% (active). In the case of `Cc1nc2ccccc2cc1O` it was 0.7% (inactive); in that of `O=C(CSc1nc2c(cnn2-c2ccc(F)cc2)c(=O)[nH]1)N1CCCCCC1`, 2.3% (inactive); in that of `COc1ccc(CCn2c(=N)c(C(=O)NCc3ccco3)cc3c(=O)n4cccc(C)c4nc32)cc1`, 25.7% (inactive). Turning to `COc1cc(OC)c(NC(=O)c2ccc(Br)o2)cc1Cl`, the inhibition is 79.4% (active). On to `Cn1c2c(c(=O)n(C)c1=O)C(c1cccc([N+](=O)[O-])c1)Nc1ccccc1O2` (stereo not given), for which the inhibition was 18.9% (inactive). The result for `CCOC(=O)c1c(C)oc2ccc(OCC(=O)N(CC)CC)cc12` reads 47.5% (inactive).

Source of the values: PubChem BioAssay AID778 (Sanford-Burnham Center for Chemical Genomics, 2007).
